Experimental data reported in PubChem BioAssay AID1159580 (chemical genetic matrix, 2015).
“And” between values parts separate entries of the source, which are not always exact repeats. Equal values may be shown once. The campaign covered roughly 5,500 compounds. About 2,000 (36%) were called active. Inconclusive results (about 18%) are left out. Cut-off read from the data, not from the text of the source: active = normalized growth mostly below about 0.91 (no sharp cut-off); inconclusive = no clear call, values can overlap the other calls; inactive = mostly above about 0.92. The list shows a part of the results.

Assay: chemical genetic growth profiling, strain panel (AID 1159580);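 note: tested at 20 µM; growth read once vehicle control cultures reached saturation at 30 °C; 1 = growth at the plate median or of vehicle wells; lower values mean less growth of the strain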
Details: S. cerevisiae deletion strains, growth OD

Measured: normalized growth

COc1ccc(C(=O)N2CCCC2=O)cc1
inactive: locus YAL013W, strain DEP1, active compounds read low 0.971 | locus YAL021C, strain ccr4, active compounds read low 0.981 | locus YAL026C, strain drs2, active compounds read low 0.976 | locus YAL030W, strain snc1, active compounds read low 0.956 | locus YAL040C, strain CLN3, active compounds read low 1.01 | locus YBL061C, strain skt5, active compounds read low 0.962 | locus YBR009C, strain hhf1, active compounds read low 0.969 | locus YBR021W, strain FUR4, active compounds read low 1.05 | locus YBR023C, strain chs3, active compounds read low 0.967 | locus YBR171W, strain sec66, active compounds read low 0.96 | locus YBR229C, strain ROT2, active compounds read low 0.953 | locus YBR231C, strain swc5, active compounds read low 0.967 | locus YBR279W, strain paf1, active compounds read low 0.987 | locus YCL011C, strain gbp2, active compounds read low 0.946 | locus YCL016C, strain dcc1, active compounds read low 0.976 | locus YCL029C, strain bik1, active compounds read low 0.983 | locus YCL061C, strain MRC1, active compounds read low 0.974 | locus YCL069W, strain vba3, active compounds read low 0.985 | locus YCR088W, strain abp1, active compounds read low 0.981 | locus YDL005C, strain med2, active compounds read low 0.974 | locus YDL035C, strain GPR1, active compounds read low 0.984 | locus YDL040C, strain nat1, active compounds read low 0.984 | locus YDL074C, strain BRE1, active compounds read low 0.961 | locus YDL101C, strain DUN1, active compounds read low 0.952 | locus YDL134C, strain PPH21, active compounds read low 0.993 | locus YDL185W, strain tfp1, active compounds read low 0.964 | locus YDL192W, strain arf1, active compounds read low 0.983 | locus YDR001C, strain nth1, active compounds read low 0.97 | locus YDR069C, strain doa4, active compounds read low 0.968 | locus YDR101C, strain arx1, active compounds read low 0.989 | locus YDR137W, strain rgp1, active compounds read low 0.967 | locus YDR150W, strain NUM1, active compounds read low 0.968 | locus YDR159W, strain sac3, active compounds read low 0.968 | locus YDR162C, strain NBP2, active compounds read low 0.968 | locus YDR195W, strain ref2 1 | locus YDR297W, strain sur2, active compounds read low 0.967 | locus YDR318W, strain mcm21, active compounds read low 0.996 | locus YDR334W, strain swr1, active compounds read low 0.939 | locus YDR335W, strain msn5, active compounds read low 0.975 | locus YDR388W, active compounds read low 0.999 | locus YDR392W, strain spt3, active compounds read low 0.929 | locus YDR502C, strain sam2, active compounds read low 0.995 | locus YEL003W, strain gim4, active compounds read low 0.981 | locus YEL037C, strain rad23, active compounds read low 0.979 | locus YEL061C, strain CIN8 (second series), active compounds read low 0.971 | locus YEL061C, strain CIN8, active compounds read low 0.983 | locus YER002W, strain NOP16, active compounds read low 1 | locus YER015W, strain faa2, active compounds read low 0.979 | locus YER016W, strain bim1, active compounds read low 0.984 | locus YER110C, active compounds read low 0.985 | locus YER111C, strain swi4, active compounds read low 0.978 | locus YER155C, strain BEM2 (second series), active compounds read low 0.974 | locus YER155C, strain BEM2, active compounds read low 0.995 | locus YER167W, strain BCK2, active compounds read low 0.983 | locus YFR010W, strain ubp6, active compounds read low 0.962 | locus YGL078C, strain dbp3, active compounds read low 0.985 | locus YGL086W, strain mad1, active compounds read low 0.987 | locus YGL167C, strain pmr1, active compounds read low 0.96 | locus YGL173C, strain kem1, active compounds read low 0.961 | locus YGL227W, strain vid30, active compounds read low 0.971 | locus YGL240W, strain doc1, active compounds read low 0.992 | locus YGL248W, strain PDE1, active compounds read low 0.977 | locus YGL253W, strain hxk2, active compounds read low 0.976 | locus YGR078C, strain PAC10, active compounds read low 0.973 and 1 | locus YGR135W, strain pre9, active compounds read low 0.981 | locus YGR229C, strain SMI1, active compounds read low 0.994 and 1.02 | locus YGR252W, strain gcn5, active compounds read low 1.05 | locus YHR013C, strain ard1, active compounds read low 0.962 | locus YHR027C, strain rpn1, active compounds read low 0.956 | locus YHR030C, strain SLT2, active compounds read low 0.992 | locus YHR079C, strain IRE1 (second series), active compounds read low 0.991 | locus YHR094C, strain hxt1, active compounds read low 0.991 | locus YHR129C, strain ARP1, active compounds read low 0.992 | locus YHR142W, strain chs7, active compounds read low 0.91 | locus YHR200W, strain rpn10, active compounds read low 0.989 | locus YIL066C, strain RNR3, active compounds read low 0.986 | locus YIL073C, strain SPO22, active compounds read low 1.01 | locus YIL125W, strain kgd1, active compounds read low 0.992 | locus YIR030C, strain dcg1, active compounds read low 0.981 | locus YJL092W, strain hpr5, active compounds read low 0.975 | locus YJL095W, strain BCK1 (second series), active compounds read low 0.973 | locus YJL095W, strain BCK1, active compounds read low 1 | locus YJL115W, strain asf1, active compounds read low 0.957 | locus YJL129C, strain trk1, active compounds read low 1.01 | locus YJL134W, strain LCB3, active compounds read low 0.977 | locus YJL154C, strain vps35, active compounds read low 0.975 | locus YJL164C, strain tpk1, active compounds read low 0.985 | locus YJL166W, strain qcr8, active compounds read low 0.945 | locus YJL168C, strain set2, active compounds read low 0.992 | locus YJL187C, strain SWE1 (second series), active compounds read low 0.98 | locus YJL187C, strain SWE1, active compounds read low 0.975 | locus YJR043C, strain POL32, active compounds read low 1
